# Assay results taken from PubChem BioAssay.
# Unmarked numbers belong to inactive results. Active and inactive are the calls of the source.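 The calls were made as follows, unless noted: active = mean inhibition above 46.68%, the untreated control wells mean plus 3 SD; inactive = the rest.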
# Key:
# [1] = target: Nuclear receptor coactivator 1 (Homo sapiens) (UniProt Q15788); test: NCOA1 GAL4-fusion reporter inhibition – cell-based, luminescence, quadruplicate, confirmation (AID 588820); conditions: HEK293 GAL4-SRC1 luciferase reporter, at 3.6 µM, hits give high values;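 also: 0% = DMSO wells and 100% = gossypol 36 µM treated wells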
# Nuclear receptor coactivator 1 (Homo sapiens), sequence (Q15788 whole entry, looked up, the tested form may be a part): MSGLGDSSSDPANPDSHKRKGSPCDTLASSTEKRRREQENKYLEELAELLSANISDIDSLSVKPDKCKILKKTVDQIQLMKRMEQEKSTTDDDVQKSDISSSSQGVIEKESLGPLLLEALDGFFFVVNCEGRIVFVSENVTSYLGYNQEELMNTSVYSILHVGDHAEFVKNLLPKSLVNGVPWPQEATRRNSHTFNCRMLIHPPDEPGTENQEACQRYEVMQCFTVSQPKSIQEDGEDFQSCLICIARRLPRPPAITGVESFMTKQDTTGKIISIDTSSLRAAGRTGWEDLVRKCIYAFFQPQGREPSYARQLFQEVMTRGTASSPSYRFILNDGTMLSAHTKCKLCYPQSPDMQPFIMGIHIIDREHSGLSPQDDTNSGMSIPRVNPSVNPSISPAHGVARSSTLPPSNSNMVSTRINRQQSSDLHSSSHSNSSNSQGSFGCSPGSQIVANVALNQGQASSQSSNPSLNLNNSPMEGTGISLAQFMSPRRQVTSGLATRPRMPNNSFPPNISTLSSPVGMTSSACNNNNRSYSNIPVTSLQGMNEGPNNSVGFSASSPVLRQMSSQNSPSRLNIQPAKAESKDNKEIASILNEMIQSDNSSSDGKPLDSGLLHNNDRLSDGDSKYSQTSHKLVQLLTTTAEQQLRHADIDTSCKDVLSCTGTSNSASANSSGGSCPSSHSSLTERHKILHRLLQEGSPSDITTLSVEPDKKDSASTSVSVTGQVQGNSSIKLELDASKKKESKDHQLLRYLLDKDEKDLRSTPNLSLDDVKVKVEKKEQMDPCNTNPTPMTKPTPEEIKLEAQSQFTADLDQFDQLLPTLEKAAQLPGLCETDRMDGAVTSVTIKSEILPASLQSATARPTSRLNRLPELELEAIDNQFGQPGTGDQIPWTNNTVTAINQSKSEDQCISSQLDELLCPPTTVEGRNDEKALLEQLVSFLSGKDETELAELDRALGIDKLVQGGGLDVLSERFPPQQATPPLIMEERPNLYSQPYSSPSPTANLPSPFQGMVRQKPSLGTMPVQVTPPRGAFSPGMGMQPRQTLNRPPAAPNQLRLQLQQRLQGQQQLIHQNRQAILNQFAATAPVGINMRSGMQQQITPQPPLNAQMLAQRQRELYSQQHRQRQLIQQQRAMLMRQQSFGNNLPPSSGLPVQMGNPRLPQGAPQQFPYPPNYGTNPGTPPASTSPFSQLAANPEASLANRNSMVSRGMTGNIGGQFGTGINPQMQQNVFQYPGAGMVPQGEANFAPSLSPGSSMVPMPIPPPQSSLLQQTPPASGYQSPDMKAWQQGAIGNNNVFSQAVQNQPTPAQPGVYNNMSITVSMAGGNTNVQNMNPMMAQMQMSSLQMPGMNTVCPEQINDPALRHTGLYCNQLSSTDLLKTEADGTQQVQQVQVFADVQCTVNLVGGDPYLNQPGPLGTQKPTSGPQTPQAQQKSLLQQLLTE
# [2] = repression of VP16-driven luciferase reporter – cell-based, luminescence, high throughput, counter-screen for SRC1 inhibitor project (AID 588824; in the data active = inhibition above about 25%); conditions: cell-based VP16 transactivation luciferase luminescence; at 3.6 µM; hits give high values
# [3] = target: Nuclear receptor coactivator 3 (Homo sapiens) (UniProt Q9Y6Q9); test: NCOA3 GAL4-fusion reporter inhibition – cell-based, luminescence, quadruplicate, confirmation (AID 588792;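 active = mean inhibition over 43.08%, the solvent-only control mean plus 3 SD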;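 also: 0% = DMSO treated cells and 100% = gossypol at 36 µM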); conditions: HEK293 GAL4-SRC3 luciferase reporter, at 3.6 µM, hits give high values
# Nuclear receptor coactivator 3 (Homo sapiens), sequence (Q9Y6Q9 whole entry, looked up, the tested form may be a part): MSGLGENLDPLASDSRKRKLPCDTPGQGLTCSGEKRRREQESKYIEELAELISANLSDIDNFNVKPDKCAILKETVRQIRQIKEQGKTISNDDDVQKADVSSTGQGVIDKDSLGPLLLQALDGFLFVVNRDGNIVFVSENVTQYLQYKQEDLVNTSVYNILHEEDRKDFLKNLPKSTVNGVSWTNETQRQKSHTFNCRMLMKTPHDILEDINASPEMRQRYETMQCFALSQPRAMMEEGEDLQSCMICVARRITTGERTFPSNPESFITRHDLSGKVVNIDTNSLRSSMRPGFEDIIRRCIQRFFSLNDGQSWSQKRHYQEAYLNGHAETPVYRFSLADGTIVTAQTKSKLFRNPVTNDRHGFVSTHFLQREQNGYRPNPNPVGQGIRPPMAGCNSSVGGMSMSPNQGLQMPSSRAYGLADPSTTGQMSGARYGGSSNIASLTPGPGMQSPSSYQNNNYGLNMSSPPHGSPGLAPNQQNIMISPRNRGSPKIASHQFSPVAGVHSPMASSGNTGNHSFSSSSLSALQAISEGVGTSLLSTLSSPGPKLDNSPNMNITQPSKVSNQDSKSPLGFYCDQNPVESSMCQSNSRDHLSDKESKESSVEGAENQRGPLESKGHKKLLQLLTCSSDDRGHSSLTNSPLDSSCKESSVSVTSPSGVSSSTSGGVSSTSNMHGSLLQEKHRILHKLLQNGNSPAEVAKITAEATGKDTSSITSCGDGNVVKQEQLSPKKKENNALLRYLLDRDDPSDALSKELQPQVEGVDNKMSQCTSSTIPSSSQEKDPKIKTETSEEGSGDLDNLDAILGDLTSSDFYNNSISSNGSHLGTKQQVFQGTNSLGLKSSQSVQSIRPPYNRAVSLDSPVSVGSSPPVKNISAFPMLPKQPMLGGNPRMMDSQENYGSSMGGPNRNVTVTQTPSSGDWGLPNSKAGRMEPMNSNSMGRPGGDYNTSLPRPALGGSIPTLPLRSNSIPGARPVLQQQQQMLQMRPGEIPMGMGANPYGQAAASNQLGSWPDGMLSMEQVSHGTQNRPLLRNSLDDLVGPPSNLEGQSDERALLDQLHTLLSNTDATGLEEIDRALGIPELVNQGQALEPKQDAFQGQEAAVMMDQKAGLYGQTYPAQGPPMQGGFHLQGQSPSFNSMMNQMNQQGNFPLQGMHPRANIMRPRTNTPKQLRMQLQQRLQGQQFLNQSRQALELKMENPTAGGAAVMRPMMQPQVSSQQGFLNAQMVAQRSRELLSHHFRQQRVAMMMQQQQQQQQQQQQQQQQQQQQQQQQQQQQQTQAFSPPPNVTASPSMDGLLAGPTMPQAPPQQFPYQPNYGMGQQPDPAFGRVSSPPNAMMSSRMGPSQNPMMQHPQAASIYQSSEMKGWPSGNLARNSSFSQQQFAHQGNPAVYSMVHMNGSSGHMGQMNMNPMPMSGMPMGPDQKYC
# [4] = test system: transactivating tegument protein VP16 (Human herpesvirus 1), Gal4-VP16 luciferase reporter; test: repression of VP16-driven luciferase reporter – cell-based, luminescence, high throughput, counter-screen for SRC3 inhibitor project (AID 588794; in the data active = inhibition above about 30%); conditions: mammalian cells, at 3.6 µM, hits give high values
# [5] = test system: transactivating tegument protein VP16 (Human herpesvirus 1); test: compounds suppressing VP16-driven luciferase signal – cell-based, luminescence, single concentration, counter-screen for SRC2 inhibitor project (AID 652007; in the data active = inhibition above about 36%); conditions: cell-based VP16 transactivation luciferase reporter, at 8.9 µM, hits give high values
# [6] = target: Nuclear receptor coactivator 2 (Homo sapiens) (UniProt Q15596); test: inhibition of GAL4-SRC2 driven luciferase expression – cell-based, luminescence, HEK293, triplicate, confirmation (AID 652008;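 active = mean inhibition above 46.5%, the solvent-only control mean plus 3 SD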;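 also: 0% = DMSO-treated cells and 100% = Gossypol at 36 µM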); conditions: HEK293 GAL4-SRC2 luciferase reporter, at 8.9 µM, hits give high values
# Nuclear receptor coactivator 2 (Homo sapiens), sequence (Q15596 whole entry, looked up, the tested form may be a part): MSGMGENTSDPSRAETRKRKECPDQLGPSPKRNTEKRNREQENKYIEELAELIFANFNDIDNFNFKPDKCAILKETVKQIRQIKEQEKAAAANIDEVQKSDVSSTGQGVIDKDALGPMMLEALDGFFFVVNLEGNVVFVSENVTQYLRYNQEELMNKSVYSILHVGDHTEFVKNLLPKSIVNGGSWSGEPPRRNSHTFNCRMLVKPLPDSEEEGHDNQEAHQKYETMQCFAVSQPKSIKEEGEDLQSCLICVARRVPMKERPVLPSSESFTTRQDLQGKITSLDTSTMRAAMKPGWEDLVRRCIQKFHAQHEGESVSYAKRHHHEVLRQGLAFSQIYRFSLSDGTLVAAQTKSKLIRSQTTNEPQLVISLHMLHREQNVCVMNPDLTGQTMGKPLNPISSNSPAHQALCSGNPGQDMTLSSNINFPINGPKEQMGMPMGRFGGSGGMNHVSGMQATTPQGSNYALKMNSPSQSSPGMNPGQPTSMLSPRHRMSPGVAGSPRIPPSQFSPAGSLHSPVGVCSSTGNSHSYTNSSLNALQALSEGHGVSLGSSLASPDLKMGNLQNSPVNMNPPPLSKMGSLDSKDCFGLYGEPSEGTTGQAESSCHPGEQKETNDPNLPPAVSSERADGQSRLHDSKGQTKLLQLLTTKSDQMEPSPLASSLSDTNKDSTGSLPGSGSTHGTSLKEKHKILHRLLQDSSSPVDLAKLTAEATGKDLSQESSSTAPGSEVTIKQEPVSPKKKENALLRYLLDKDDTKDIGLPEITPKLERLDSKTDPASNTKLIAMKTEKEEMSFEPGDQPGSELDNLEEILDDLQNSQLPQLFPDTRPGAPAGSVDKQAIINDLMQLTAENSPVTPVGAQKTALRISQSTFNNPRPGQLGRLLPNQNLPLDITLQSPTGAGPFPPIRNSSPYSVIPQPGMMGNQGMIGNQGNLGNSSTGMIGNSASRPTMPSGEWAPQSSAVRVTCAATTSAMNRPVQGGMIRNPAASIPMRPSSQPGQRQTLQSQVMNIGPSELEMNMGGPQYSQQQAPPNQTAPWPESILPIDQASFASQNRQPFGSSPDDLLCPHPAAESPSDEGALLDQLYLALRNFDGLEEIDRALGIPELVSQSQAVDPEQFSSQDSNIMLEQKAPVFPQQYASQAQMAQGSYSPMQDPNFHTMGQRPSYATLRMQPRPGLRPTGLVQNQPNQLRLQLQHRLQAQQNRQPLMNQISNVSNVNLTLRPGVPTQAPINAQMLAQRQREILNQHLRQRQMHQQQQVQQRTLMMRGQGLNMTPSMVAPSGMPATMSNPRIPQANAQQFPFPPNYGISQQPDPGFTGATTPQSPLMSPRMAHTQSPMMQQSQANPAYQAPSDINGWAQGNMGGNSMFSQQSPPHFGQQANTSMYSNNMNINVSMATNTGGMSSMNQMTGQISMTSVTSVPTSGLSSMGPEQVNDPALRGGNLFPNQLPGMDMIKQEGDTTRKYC
smiles,measurement,setting,value
COc1ccccc1CNC(=O)C1CCCN(S(=O)(=O)c2cccc3nsnc23)C1 (stereo not given),inhibition,[1],-23.4%
same,inhibition,[2],-0.08%
CCCc1cc(-c2ccc(O)c(OCC)c2)c(C#N)c(N)n1,inhibition,[1],-3.92%
same,inhibition,[2],-2.24%
O=C1NCCc2c1[nH]c1ccc([N+](=O)[O-])cc21,inhibition,[1],23.1%
same,inhibition,[2],18.1%
CCCCCCCN(c1ccccc1)[C@@H]1C[C@H]2CCCC(=O)N3CC[C@@H](C1)[C@@H]23,inhibition,[3],6.93%
same,inhibition,[4],30.5% (active)
same,inhibition,[5],25%
same,inhibition,[6],35%
c1cncc(CNC2CCCc3ccccc32)c1 (stereo not given),inhibition,[1],0.67%
same,inhibition,[2],-8.78%
Cc1ccccc1Nc1nc(N)nc(CCl)n1,inhibition,[3],22.9%
same,inhibition,[4],0.42%
same,inhibition,[5],-11.3%
same,inhibition,[6],52.5% (active)
O=C(Nc1ccc(OCC(=O)N2CCOCC2)cc1)c1cncc(Br)c1,inhibition,[3],29.6%
same,inhibition,[4],23%
same,inhibition,[5],3.8%
same,inhibition,[6],26.1%
